Here are results for 39 compounds from the supplement of paper PMC7411054.

Molecules are shown by their SMILES. Structures can show the parent of a compound that is named as a salt.

One test relates to A549-CANX-COX4. The test is described as follows: phenotypically active (imaging signature differs from DMSO and reproducible) at any of 0.3-9 uM (binary (1 = active, 0 = inactive)); higher = active. The conditions noted are these: treatment time: 24 h. The method in brief: (§1)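 Fifteen gene-edited A549, HepG2 and WPMY1 reporter lines (BFP segmentation plus GFP and RFP/FusionRed markers) were treated at 0.3, 1, 3 or 9 µM for 24 h, four wells each, then imaged live. Live-cell features per well were normalised to DMSO control wells. Deviation required ≥3 of 4 wells beyond the 95th percentile of DMSO Euclidean distances, and reproducibility required median replicate Pearson correlation above the 95th percentile of non-replicates. Phenotypic activity needed both criteria.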
Consider `O=C(CCCCCCC(=O)Nc1ccc([C@H]2O[C@@H](CSc3nc(-c4ccccc4)c(-c4ccccc4)o3)C[C@@H](c3ccc(CO)cc3)O2)cc1)NO` [Tubacin], for which the phenotypically active was 0 (inactive).
The same measure, in the same setting: next, `CC1CNCCN1S(=O)(=O)c1cccc2cnccc12` (stereo not drawn) [H-7 dihydrochloride]: 0 (inactive).
With `COc1cc(OC)c2c(=O)[nH]c(-c3cc(C)c(OCCO)c(C)c3)nc2c1` [apabetalone], the phenotypically active is 0 (inactive).
On the same count and under the same terms, next, `CC1(CN2CCC(n3c(=O)[nH]c4ccccc43)CC2)OCc2ccccc2-n2cccc21` (stereo not drawn): 0 (inactive).
The same measure, in the same setting: then `N#Cc1ccc2ncnc(NCCc3ccccc3)c2c1` [Senexin A], with 0 (inactive).
Still for that read-out and setting: then `Nc1ccc(N=Nc2ccccc2)c(N)n1` [phenazopyridine], with 0 (inactive).
With `O=C(CCCCCCC(=O)NO)NO`, the phenotypically active is 0 (inactive).
Regarding `CC(C)(C)c1ccc(C(O)CCCN2CCC(C(O)(c3ccccc3)c3ccccc3)CC2)cc1` (stereo not drawn) [terfenadine], the phenotypically active is 0 (inactive).
The same measure, in the same setting: next, `COc1ccccc1C(=O)Nc1cc2c(cc1N1CCCC1)n(C)c(=O)n2C`: 0 (inactive); `CCC(=O)N1CCOc2c(cc(-c3ccc(OC)c(OC)c3)cc2OC[C@H]2CCCN(C)C2)C1`: 0 (inactive).
Turning to `CCc1nc(-c2cccc(C)c2)c(-c2ccnc(NC(=O)c3ccccc3)c2)s1`, the phenotypically active is 0 (inactive).
Still for that read-out and setting: next, `Cc1ccc(S(=O)(=O)n2c(N)nc3ccccc32)cc1`: 0 (inactive); `Cc1ccc(NC(=O)c2cccc(C(C)(C)C#N)c2)cc1Nc1ccc2ncn(C)c(=O)c2c1`: 0 (inactive); `Cn1cc(-c2cnc3ccc4ccc(CS(=O)(=O)NCc5ccccn5)cc4c(=O)c3c2)cn1`: 0 (inactive).
Still for that read-out and setting: then `O=C1c2c(O)cccc2Cc2cccc(O)c21` [anthralin], with 0 (inactive).
Same read-out and setting: next, `COc1cc2c(cc1OC)-c1c/c(=N/c3c(C)cc(C)cc3C)n(C)c(=O)n1CC2` [Trequinsin hydrochloride]: 0 (inactive); `O=C(Nc1ccncc1)c1cc([N+](=O)[O-])ccc1Cl`: 0 (inactive); `Nc1ncnc2c1c(-c1ccc(Oc3ccccc3)cc1)nn2C1CCCC1`: 0 (inactive).
Consider `O=C(Nc1ccc(CN2CCOCC2)cc1)c1ccc(-c2cccc(Cl)c2)o1`, for which the phenotypically active is 0 (inactive).
On the same count and under the same terms, then `O=C(/C=C/c1ccc2ccccc2n1)c1ccncc1`, with 0 (inactive).
On the same count and under the same terms, next, `CNCC[C@H](Oc1cccc2ccccc12)c1cccs1` [duloxetine]: 0 (inactive); `CNC(=O)c1cc(Oc2ccc(NC(=O)Nc3ccc(Cl)c(C(F)(F)F)c3)c(F)c2)ccn1` [regorafenib]: 0 (inactive); `NC(=O)[C@@H](CCC(F)(F)F)N(Cc1ccc(-c2ncon2)cc1F)S(=O)(=O)c1ccc(Cl)cc1` [avagacestat]: 0 (inactive).
Regarding `CCC(C)(C)C(=O)O[C@H]1C[C@@H](C)C=C2C=C[C@H](C)[C@H](CC[C@@H]3C[C@@H](O)CC(=O)O3)[C@H]21` [Simvastatin], the phenotypically active is 0 (inactive).
On to `Nc1cc(N)c(N)cc1N` [FAK Inhibitor 14], for which the phenotypically active was 0 (inactive).
Turning to `Cc1ccc(S(=O)(=O)c2ccc([N+](=O)[O-])o2)cc1`, the phenotypically active is 0 (inactive).
The same measure, in the same setting: then `Fc1ccccc1Nc1nc2nonc2nc1Nc1ccccc1F`, with 0 (inactive); and `Cc1ccc(O)c([C@H](CCN(C(C)C)C(C)C)c2ccccc2)c1` [Tolterodine L-tartrate], with 0 (inactive).
As for `O=c1cc(-c2ccccc2)oc2cc(O)cc(O)c12` [Chrysin], the phenotypically active is 0 (inactive).
Still for that read-out and setting: then `COc1cc2nccc(Oc3ccc(NC(=O)C4(C(=O)Nc5ccc(F)cc5)CC4)cc3)c2cc1OC`, with 0 (inactive); and `CC(C)c1nc(CN(C)C(=O)N[C@H](C(=O)N[C@@H](Cc2ccccc2)C[C@H](O)[C@H](Cc2ccccc2)NC(=O)OCc2cncs2)C(C)C)cs1` [ritonavir], with 0 (inactive).
For the compound `CC[C@H](CO)Nc1nc(Nc2cccc(-c3ccccn3)c2)c2ncn(C(C)C)c2n1` [(R)-DRF053 dihydrochloride], the phenotypically active was 0 (inactive).
Same read-out and setting: next, `CN1c2ccc([N+](=O)[O-])cc2N=C(c2ccc(C(=O)O)cc2)c2cc3c(cc21)C(C)(C)CCC3(C)C`: 0 (inactive); `COc1ccc(CCc2nc3cc(-c4c(C)noc4C)ccc3n2C[C@H](C)N2CCOCC2)cc1Cl`: 0 (inactive).
Same read-out and setting: next, `CCOC(=O)c1c2c3c(cccc3[nH]c1=O)C(=O)c1ccccc1-2`: 0 (inactive); `CCN1/C(=C/C(C)=O)Sc2ccc(O)cc21`: 0 (inactive).
On to `CC(C)(C)n1nc(-c2ccc(Cl)cc2)c2c(N)ncnc21`, for which the phenotypically active is 0 (inactive).
The same measure, in the same setting: next, `O=S(=O)(c1cccc2cnccc12)N1CCNCC1`: 0 (inactive); `CC(C)c1c(C(=O)Nc2ccccc2)c(-c2ccccc2)c(-c2ccc(F)cc2)n1CC[C@@H](O)C[C@@H](O)CC(=O)O` [atorvastatin]: 0 (inactive).

The next test concerns A549-GM130-SQSTM1. The test is described as above. To be noted: treatment time: 24 h. The method in brief:
as §1
As to `O=C(CCCCCCC(=O)Nc1ccc([C@H]2O[C@@H](CSc3nc(-c4ccccc4)c(-c4ccccc4)o3)C[C@@H](c3ccc(CO)cc3)O2)cc1)NO` [Tubacin], the phenotypically active was 1 (active).
Regarding `CC1CNCCN1S(=O)(=O)c1cccc2cnccc12` (stereo not drawn) [H-7 dihydrochloride], the phenotypically active was 1 (active).
Same read-out and setting: next, `COc1cc(OC)c2c(=O)[nH]c(-c3cc(C)c(OCCO)c(C)c3)nc2c1` [apabetalone]: 1 (active).
Still for that read-out and setting: next, `CC1(CN2CCC(n3c(=O)[nH]c4ccccc43)CC2)OCc2ccccc2-n2cccc21` (stereo not drawn): 0 (inactive); `N#Cc1ccc2ncnc(NCCc3ccccc3)c2c1` [Senexin A]: 1 (active).
Still for that read-out and setting: then `Nc1ccc(N=Nc2ccccc2)c(N)n1` [phenazopyridine], with 1 (active); and `O=C(CCCCCCC(=O)NO)NO`, with 0 (inactive); and `CC(C)(C)c1ccc(C(O)CCCN2CCC(C(O)(c3ccccc3)c3ccccc3)CC2)cc1` (stereo not drawn) [terfenadine], with 1 (active).
For `COc1ccccc1C(=O)Nc1cc2c(cc1N1CCCC1)n(C)c(=O)n2C`, the phenotypically active was 1 (active).
For the compound `CCC(=O)N1CCOc2c(cc(-c3ccc(OC)c(OC)c3)cc2OC[C@H]2CCCN(C)C2)C1`, the phenotypically active was 0 (inactive).
On the same count and under the same terms, next, `CCc1nc(-c2cccc(C)c2)c(-c2ccnc(NC(=O)c3ccccc3)c2)s1`: 1 (active); `Cc1ccc(S(=O)(=O)n2c(N)nc3ccccc32)cc1`: 0 (inactive).
Still for that read-out and setting: next, `Cc1ccc(NC(=O)c2cccc(C(C)(C)C#N)c2)cc1Nc1ccc2ncn(C)c(=O)c2c1`: 0 (inactive).
In the case of `Cn1cc(-c2cnc3ccc4ccc(CS(=O)(=O)NCc5ccccn5)cc4c(=O)c3c2)cn1`, the phenotypically active is 0 (inactive).
Same read-out and setting: next, `O=C1c2c(O)cccc2Cc2cccc(O)c21` [anthralin]: 1 (active); `COc1cc2c(cc1OC)-c1c/c(=N/c3c(C)cc(C)cc3C)n(C)c(=O)n1CC2` [Trequinsin hydrochloride]: 1 (active).
Same read-out and setting: then `O=C(Nc1ccncc1)c1cc([N+](=O)[O-])ccc1Cl`, with 0 (inactive).
The same measure, in the same setting: then `Nc1ncnc2c1c(-c1ccc(Oc3ccccc3)cc1)nn2C1CCCC1`, with 1 (active); and `O=C(Nc1ccc(CN2CCOCC2)cc1)c1ccc(-c2cccc(Cl)c2)o1`, with 0 (inactive).
Turning to `O=C(/C=C/c1ccc2ccccc2n1)c1ccncc1`, the phenotypically active was 0 (inactive).
In the case of `CNCC[C@H](Oc1cccc2ccccc12)c1cccs1` [duloxetine], the phenotypically active was 0 (inactive).
Turning to `CNC(=O)c1cc(Oc2ccc(NC(=O)Nc3ccc(Cl)c(C(F)(F)F)c3)c(F)c2)ccn1` [regorafenib], the phenotypically active was 0 (inactive).
On the same count and under the same terms, next, `NC(=O)[C@@H](CCC(F)(F)F)N(Cc1ccc(-c2ncon2)cc1F)S(=O)(=O)c1ccc(Cl)cc1` [avagacestat]: 0 (inactive).
As for `CCC(C)(C)C(=O)O[C@H]1C[C@@H](C)C=C2C=C[C@H](C)[C@H](CC[C@@H]3C[C@@H](O)CC(=O)O3)[C@H]21` [Simvastatin], the phenotypically active was 0 (inactive).
Same read-out and setting: then `Nc1cc(N)c(N)cc1N` [FAK Inhibitor 14], with 1 (active); and `Cc1ccc(S(=O)(=O)c2ccc([N+](=O)[O-])o2)cc1`, with 1 (active).
Regarding `Fc1ccccc1Nc1nc2nonc2nc1Nc1ccccc1F`, the phenotypically active was 1 (active).
The same measure, in the same setting: then `Cc1ccc(O)c([C@H](CCN(C(C)C)C(C)C)c2ccccc2)c1` [Tolterodine L-tartrate], with 1 (active); and `O=c1cc(-c2ccccc2)oc2cc(O)cc(O)c12` [Chrysin], with 1 (active).
The same measure, in the same setting: then `COc1cc2nccc(Oc3ccc(NC(=O)C4(C(=O)Nc5ccc(F)cc5)CC4)cc3)c2cc1OC`, with 1 (active); and `CC(C)c1nc(CN(C)C(=O)N[C@H](C(=O)N[C@@H](Cc2ccccc2)C[C@H](O)[C@H](Cc2ccccc2)NC(=O)OCc2cncs2)C(C)C)cs1` [ritonavir], with 1 (active); and `CC[C@H](CO)Nc1nc(Nc2cccc(-c3ccccn3)c2)c2ncn(C(C)C)c2n1` [(R)-DRF053 dihydrochloride], with 1 (active).
Same read-out and setting: next, `CN1c2ccc([N+](=O)[O-])cc2N=C(c2ccc(C(=O)O)cc2)c2cc3c(cc21)C(C)(C)CCC3(C)C`: 1 (active); `COc1ccc(CCc2nc3cc(-c4c(C)noc4C)ccc3n2C[C@H](C)N2CCOCC2)cc1Cl`: 0 (inactive); `CCOC(=O)c1c2c3c(cccc3[nH]c1=O)C(=O)c1ccccc1-2`: 1 (active).
Turning to `CCN1/C(=C/C(C)=O)Sc2ccc(O)cc21`, the phenotypically active is 0 (inactive).
With `CC(C)(C)n1nc(-c2ccc(Cl)cc2)c2c(N)ncnc21`, the phenotypically active is 0 (inactive).
The same measure, in the same setting: next, `O=S(=O)(c1cccc2cnccc12)N1CCNCC1`: 0 (inactive); `CC(C)c1c(C(=O)Nc2ccccc2)c(-c2ccccc2)c(-c2ccc(F)cc2)n1CC[C@@H](O)C[C@@H](O)CC(=O)O` [atorvastatin]: 0 (inactive).
